Assay results from PubChem BioAssay (NCATS).
Results filed as inconclusive are left out. A call without a number means that no potency is given here. The source made the active and inactive calls. Calls come from the whole dose curve; as a rule, active = well fitted cell-killing curve with a large enough effect; inconclusive = small, poorly fitted or top-dose-only effect, or effect the other way; inactive = no such curve, though single readings can be large or run the other way.

Test: Quantitative High-Throughput drug screen in 47 multiple myeloma cell lines against the NCATS MIPE library collection: MM1R_ATCC cell viability assay (AID 1918981)
Conditions: MM1R multiple myeloma cells, CellTiter-Glo viability, 48 h; series mostly up to 45.8 µM
How it was run: (§1)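 500 cells/well per myeloma line exposed to pinned MIPE 4.0 compounds for 48 h at 37 °C, 5% CO2. Viability read as ATP by CellTiter-Glo luminescence, normalised to DMSO-only (100%) and media-only (0%) wells.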
Note: nearly all actives have a fitted effect of over 35% in size.
Potency is the fitted concentration of half-maximal effect.

SMILES | Potency
CN(C)CCc1ccc(O)cc1 | inactive
C[C@@H]1O[C@@H](O[C@H]2C[C@@H](O)[C@]3(CO)[C@H]4[C@H](O)C[C@]5(C)[C@@H](C6=CC(=O)OC6)CC[C@]5(O)[C@@H]4CC[C@]3(O)C2)[C@H](O)[C@H](O)[C@H]1O | 0.0526 µM (active)
Cc1cccc(C)c1NC(=O)CN1CCCC1=O | inactive
CC1=C2C[C@@H]3[C@@H](CC=C4C[C@@H](O)CC[C@@]43C)[C@@H]2CC[C@]12O[C@H]1C[C@H](C)CN[C@H]1[C@H]2C | 14.8 µM (active)
COc1ccc(C(CN(C)C)C2(O)CCCCC2)cc1 (configuration not stated) | inactive
C[C@@H]1[C@@H](CC(C[C@H]2O[C@@H]3O[C@]4(C)CC[C@@H]5[C@H](C)CC[C@@H]([C@H]2C)[C@@]35OO4)C[S+](=O)([O-])c2ccc(COC(=O)N(C)C)cc2)O[C@@H]2O[C@]3(C)CC[C@H]4[C@H](C)CC[C@@H]1[C@@]24OO3 (some centres not stated) | 0.332 µM (active)
CCCC(C)(COC(N)=O)COC(=O)NC(C)C (configuration not stated) | inactive
Fc1ccc(C(OCCN2CCN(CCCc3ccccc3)CC2)c2ccc(F)cc2)cc1 | 16.6 µM (active)
COc1ccc(C(=O)c2c(C)n(CCN3CCOCC3)c3ccccc23)cc1 | inactive
O=C(O)C(=O)c1cn(Cc2ccccc2)c2ccc(-c3ccc(OC(F)(F)F)cc3)cc12 | inactive
C=C(C)[C@H]1Cc2c(ccc3c2O[C@@H]2COc4cc(OC)c(OC)cc4[C@@H]2C3=O)O1 | 0.526 µM (active)
Cn1cc(C2=C(c3cn(C4CCN(Cc5ccccn5)CC4)c4ccccc34)C(=O)NC2=O)c2ccccc21 | 13.2 µM (active)
Cn1c(CCCC(=O)O)nc2cc(N(CCCl)CCCl)ccc21 | 18.7 µM (active)
N[C@@H](Cc1ccc(N(CCCl)CCCl)cc1)C(=O)O | 2.64 µM (active)
Cc1sc2c(c1C)C(c1ccc(Cl)cc1)=N[C@@H](CC(=O)OC(C)(C)C)c1nnc(C)n1-2 | 0.332 µM (active)
COC[C@@H](NC(C)=O)C(=O)NCc1ccccc1 | inactive
CN(C)CCN(C)CCc1ccc(Cl)c(Cl)c1 | inactive
COC[C@H]1OC(=O)c2coc3c2[C@@]1(C)C1=C(C3=O)C2CCC(=O)[C@@]2(C)C[C@H]1OC(C)=O (some centres not stated) | 1.18 µM (active)
COC1(CS(=O)c2ccccc2)CCN(CCc2c[nH]c3ccc(F)cc23)CC1 (configuration not stated) | inactive
CC(O)(CS(=O)(=O)c1ccc(F)cc1)C(=O)Nc1ccc(C#N)c(C(F)(F)F)c1 (configuration not stated) | 1.05 µM (active)
O=c1[nH]c2ccccc2n1CCCN1CCC(n2c(=O)[nH]c3cc(Cl)ccc32)CC1 | inactive
CNC(=O)c1ccc(N2C(=S)N(c3ccc(C#N)c(C(F)(F)F)c3)C(=O)C23CCC3)cc1F | 13.2 µM (active)
CNCC(O)c1ccc(O)cc1 (configuration not stated) | 4.18 µM (active)
CN1CCN(C(=O)O[C@H]2c3nccnc3C(=O)N2c2ccc(Cl)cn2)CC1 | inactive
C[C@@H]1[C@@H](C(=O)C[C@H]2O[C@@H]3O[C@]4(C)CC[C@@H]5[C@H](C)CC[C@@H]([C@H]2C)[C@@]35OO4)O[C@@H]2O[C@]3(C)CC[C@H]4[C@H](C)CC[C@@H]1[C@@]24OO3 | 3.72 µM (active)

Test: Quantitative High-Throughput drug screen in 47 multiple myeloma cell lines against the NCATS MIPE library collection: LP1_DSMZ cell viability assay (AID 1918982)
Conditions: LP1 myeloma viability, CellTiter-Glo ATP luminescence, 48 h; series mostly up to 45.8 µM
How it was run: as §1

SMILES | Potency
CN(C)CCc1ccc(O)cc1 | inactive
C[C@@H]1O[C@@H](O[C@H]2C[C@@H](O)[C@]3(CO)[C@H]4[C@H](O)C[C@]5(C)[C@@H](C6=CC(=O)OC6)CC[C@]5(O)[C@@H]4CC[C@]3(O)C2)[C@H](O)[C@H](O)[C@H]1O | 0.0166 µM (active)
Cc1cccc(C)c1NC(=O)CN1CCCC1=O | inactive
CC1=C2C[C@@H]3[C@@H](CC=C4C[C@@H](O)CC[C@@]43C)[C@@H]2CC[C@]12O[C@H]1C[C@H](C)CN[C@H]1[C@H]2C | inactive
COc1ccc(C(CN(C)C)C2(O)CCCCC2)cc1 (configuration not stated) | inactive
CCCC(C)(COC(N)=O)COC(=O)NC(C)C (configuration not stated) | inactive
Cc1cc(SCc2sc(-c3ccc(C(F)(F)F)c(F)c3)nc2C)ccc1OCC(=O)O | 16.6 µM (active)
Fc1ccc(C(OCCN2CCN(CCCc3ccccc3)CC2)c2ccc(F)cc2)cc1 | 18.7 µM (active)
COc1ccc(C(=O)c2c(C)n(CCN3CCOCC3)c3ccccc23)cc1 | inactive
O=C(O)C(=O)c1cn(Cc2ccccc2)c2ccc(-c3ccc(OC(F)(F)F)cc3)cc12 | inactive
O=C1CC[C@@]2(O)[C@H]3Cc4ccc(O)c5c4[C@@]2(CCN3CC2CC2)[C@H]1O5 | inactive
C=C(C)[C@H]1Cc2c(ccc3c2O[C@@H]2COc4cc(OC)c(OC)cc4[C@@H]2C3=O)O1 | 0.264 µM (active)
Cn1cc(C2=C(c3cn(C4CCN(Cc5ccccn5)CC4)c4ccccc34)C(=O)NC2=O)c2ccccc21 | 10.5 µM (active)
N[C@@H](Cc1ccc(N(CCCl)CCCl)cc1)C(=O)O | 16.6 µM (active)
CC(C)CC(N(C)C)C1(c2ccc(Cl)cc2)CCC1 (configuration not stated) | inactive
Cc1sc2c(c1C)C(c1ccc(Cl)cc1)=N[C@@H](CC(=O)OC(C)(C)C)c1nnc(C)n1-2 | 1.05 µM (active)
COC[C@@H](NC(C)=O)C(=O)NCc1ccccc1 | inactive
C#CCN(C)[C@H](C)Cc1ccccc1 | inactive
COC1(CS(=O)c2ccccc2)CCN(CCc2c[nH]c3ccc(F)cc23)CC1 (configuration not stated) | inactive
CNCC(O)c1ccc(O)cc1 (configuration not stated) | inactive
CN1CCN(C(=O)O[C@H]2c3nccnc3C(=O)N2c2ccc(Cl)cn2)CC1 | inactive
NCC1(CC(=O)O)CCCCC1 | inactive
